According to PubChem BioAssay (NCATS):
“And” between values parts separate entries of the source, which are not always exact repeats. Equal entries are not always repeated. Inconclusive results are not listed. The source made the active and inactive calls. Unless noted, the call rests on the fitted dose curve; in most records, active means well fitted curve in the direction sought with a large enough effect; inconclusive means small, poorly fitted or top-dose-only effect, or another doubt; inactive means no such curve, though single readings can be large; an effect the other way counts as inactive or inconclusive.

How the values were obtained:
[1] = target: Cellular tumor antigen p53 (Homo sapiens) (UniProt P04637); experiment: Primary qHTS for small molecule compounds that upregulate eGFP-tagged delta133p53alpha (in N-terminal) cells. (AID 2060322); settings: NCI-H358 eGFP-delta133p53alpha fluorescence, 24 h; activation: active compounds read high; further: nearly all actives have a fitted effect of over 75% in size; further: potency means the concentration at half of the fitted maximal effect;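 on activation: series mostly up to about 56 µM; 0% = DMSO vehicle and 100% = reference activator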
How it was run: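 NCI-H358 cells pre-induced 24 h with 10 ng/ml doxycycline to express N-terminal eGFP-delta133p53alpha, then dosed 24 h at 37C without doxycycline; fixed, Hoechst-stained, GFP intensity by laser scanning cytometry, normalized to DMSO (0%) and 57.5 uM 5-azacytidine (100%).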

[2] = target: Cellular tumor antigen p53 (Homo sapiens) (UniProt P04637); experiment: Primary qHTS for small molecule compounds that upregulate eGFP-tagged delta133p53alpha (in C-terminal) cells. (AID 2060324);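 further: 0% = DMSO wells and 100% = 57.5 µM 5-azacytidine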
How it was run: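 NCI-H358 cells with doxycycline-inducible D133p53a-eGFP (C-terminal tag), pre-induced 24 h with 100 ng/ml doxycycline, plated 800/well in doxycycline-free medium and treated 24 h at 37 °C with compound titrations. Cells were then fixed and Hoechst-stained, and GFP intensity was read by laser scanning cytometry.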

[3] = target: Aldehyde dehydrogenase, mitochondrial (Homo sapiens) (UniProt P05091); experiment: qHTS for Inhibitors of the Aldehyde Dehydrogenase Family (ALDH2) Validation screens (AID 2061302; active means well fitted inhibition curve with a large enough effect; title and protocol of this record describe different tests;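 further: plate controls were DMSO vehicle for no effect and maximal DPI positive control response for full effect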)
[4] = target: Aldehyde dehydrogenase, mitochondrial (Homo sapiens) (UniProt P05091); experiment: qHTS for Inhibitors of the Aldehyde Dehydrogenase Family (ALDH2) Confirmatory screens (AID 2061303; active means well fitted inhibition curve with a large enough effect; title and protocol of this record describe different tests; further: on the % scale 0 is the no-effect control and ±100 the full control effect; nearly all actives have a fitted effect of over 45% in size)
[5] = qHTS for Inhibitors of the Aldehyde Dehydrogenase Family (ALDH1A2, ALDH1A3, ALDH2, ALDH3A1) (AID 2061307); further: on the % scale 0 is the no-effect control and ±100 the full control effect; nearly all actives have a fitted effect of over 50% in size
[6] = target: Retinaldehyde dehydrogenase 3 (Homo sapiens) (UniProt P47895); experiment: qHTS for Inhibitors of the Aldehyde Dehydrogenase Family (ALDH1A3) Confirmatory screens (AID 2061311); further: on the % scale 0 is the no-effect control and ±100 the full control effect; nearly all actives have a fitted effect of over 60% in size
[7] = target: Retinaldehyde dehydrogenase 3 (Homo sapiens) (UniProt P47895); experiment: qHTS for Inhibitors of the Aldehyde Dehydrogenase Family (ALDH1A3) Validation screen (AID 2061312); further: on the % scale 0 is the no-effect control and ±100 the full control effect; nearly all actives have a fitted effect of over 45% in size
[8] = target: Retinal dehydrogenase 2 (Homo sapiens) (UniProt O94788); experiment: qHTS for Inhibitors of the Aldehyde Dehydrogenase Family (ALDH1A2) Confirmation screens (AID 2061314); further: on the % scale 0 is the no-effect control and ±100 the full control effect; nearly all actives have a fitted effect of over 65% in size
[9] = target: Aldehyde dehydrogenase 1A1 (Homo sapiens) (UniProt P00352); experiment: qHTS for Inhibitors of the Aldehyde Dehydrogenase Family (ALDH1A1) Confirmatory screens (AID 2061316); further: on the % scale 0 is the no-effect control and ±100 the full control effect; nearly all actives have a fitted effect of over 65% in size

Cellular tumor antigen p53 (Homo sapiens), sequence (P04637 whole entry, looked up): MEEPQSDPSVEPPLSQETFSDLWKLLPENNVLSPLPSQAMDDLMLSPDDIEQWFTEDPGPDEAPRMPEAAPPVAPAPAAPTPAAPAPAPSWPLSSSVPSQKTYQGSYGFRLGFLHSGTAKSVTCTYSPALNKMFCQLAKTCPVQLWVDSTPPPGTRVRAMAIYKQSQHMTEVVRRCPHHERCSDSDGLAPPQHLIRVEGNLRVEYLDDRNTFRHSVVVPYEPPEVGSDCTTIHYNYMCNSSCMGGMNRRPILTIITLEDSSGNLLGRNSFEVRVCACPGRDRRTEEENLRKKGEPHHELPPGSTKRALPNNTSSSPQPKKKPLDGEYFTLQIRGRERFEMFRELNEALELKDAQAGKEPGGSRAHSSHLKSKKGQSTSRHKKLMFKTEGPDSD

CCc1c(C)[nH]c2c1C(=O)C(CN1CCOCC1)CC2 (stereo unspecified)
inactive: activation [1] 4.18% and -34.4% | Potency [2] | Potency [3]

NS(=O)(=O)c1cc2c(cc1Cl)NC(C1CC3C=CC1C3)NS2(=O)=O (stereo unspecified)
inactive: activation [1] -1.69% and -18.7% | Potency [2] | Potency [3]

CCCCCC[C@@H]([C@@H](C)O)n1cnc2c(N)ncnc21
inactive: activation [1] -41.6% | Potency [2] | Potency [3]

OCCN1CCN(CC/C=C2/c3ccccc3Sc3ccc(C(F)(F)F)cc32)CC1
inactive: activation [1] -48.7% | Potency [2] | Potency [3]

CSc1ccc2c(c1)C(N1CCN(C)CC1)Cc1ccccc1S2 (stereo unspecified)
inactive: activation [1] 48% | Potency [2] | Potency [3]

COc1ccc2c(c1OC)C(=O)O[C@@H]2[C@H]1c2c(cc3c(c2OC)OCO3)CCN1C
inactive: Potency [2] | Potency [3]
active: Potency [1] 21.9 µM

COc1ccc(CCN(C)CCc2ccc(OC)c(OC)c2)cc1OC
inactive: activation [1] -16.8% | Potency [2] | Potency [3]

Cc1cc2c(cc1Cl)N(C(=O)Nc1ccnc3ccccc13)CC2
inactive: activation [1] 4.1% | Potency [2] | Potency [3]

C[C@](Cc1ccc(O)c(O)c1)(NN)C(=O)O
inactive: activation [1] -15.4% | Potency [2] | Potency [3]

NCCCNCCCCNCCCN
inactive: activation [1] -8.4% | Potency [2] | Potency [3]

CN1C2CCC1CC(OC(=O)C(O)c1ccccc1)C2 (stereo unspecified)
inactive: activation [1] 8.16% | Potency [2] | Potency [3]

NC(C(=O)N[C@@H]1C(=O)N2C(C(=O)O)=C(Cl)CS[C@H]12)c1ccccc1 (stereo partly specified)
inactive: activation [1] 6.44% | Potency [2] | Potency [3]

CC(=O)Oc1cc(C(C)C)c(OCCN(C)C)cc1C
inactive: activation [1] -0.837% and 6.26% | Potency [2] | Potency [3]

CCCn1cnc2c1c(=O)n(CCCCC(C)=O)c(=O)n2C
inactive: activation [1] 0.837% and -17.3% | Potency [2] | Potency [3] | Potency [4] | Potency [5] | Potency [6] | Potency [7] | Potency [8] | Potency [9]

CC(CN1c2ccccc2Sc2ccccc21)N(C)C (stereo unspecified)
inactive: activation [1] -20.9% and -2.49% | Potency [2] | Potency [3]

[N-]=[N+]=Nc1ccc(C(=O)CSC[C@H](NC(=O)CC[C@H](N)C(=O)O)C(=O)NCC(=O)O)cc1
inactive: activation [1] -38.2% | Potency [2] | Potency [3]

CNc1cc(NS(=O)(=O)c2ccc(N)cc2)nc(NC)n1
inactive: activation [1] -5.43% | Potency [2] | Potency [3]

CCN(CC)CCOC(=O)c1cc(Cl)c(N)cc1OC
inactive: activation [1] -18.7% | Potency [2] | Potency [3]

CCCCCCCCCCCCCCCCCCN(CCCCCCCCCCCCCCCCCC)CCCN(CCO)CCO
inactive: activation [1] -13.9% | Potency [2] | Potency [3]

OCCN1CCN(CCCN2c3ccccc3C=Cc3ccccc32)CC1
inactive: activation [1] -10.7% and -5.62% | Potency [2] | Potency [3]
